# The entries come from a sample that favours hits as a whole.
# RMI FANCM FP – inhibitors of human RMI core complex binding to FANCM MM2 | AID 1159607 | FP signal (polarization) at 33 µM | 70,000 compounds, 0.58% hits | Fluorescence polarization, RMI core complex with F-MM2 peptide; hits give low values; in the data active = FP signal below about 40
# The depositor's hits bear a star; ! = not confirmed by another sample.
SMILES,RMI FANCM FP
CCOC(=O)N1CCc2c(sc(NC(=O)CS(=O)(=O)c3ccc(C)cc3)c2C(N)=O)C1,63
O=C(Nc1ccccn1)c1ccc(S(=O)(=O)N2CCOCC2)cc1,62
COc1ccc(-c2cc(-c3ccc(Cl)cc3)nc3sc(C(=O)N4CCOCC4)c(N)c23)cc1,-18*
CSc1ccc(Cc2nnc(NC(=O)CCCS(=O)(=O)c3ccc(F)cc3)o2)cc1,65
COC(=O)C/C(=N/Nc1ccccc1C(F)(F)F)C(=O)OC,58
Oc1c(Cl)cc(Cl)cc1C=Nc1nc2c(s1)CCCC2,33
CCN(CC)CCN(C(=O)c1cc2ccccc2oc1=O)c1nc2c(OC)ccc(Cl)c2s1,71
COc1cc(CSc2nc(CC(=O)Nc3nccs3)cs2)cc(OC)c1,58
CC1C(=O)NCCN1C(=O)c1ccc(S(C)(=O)=O)cc1 (stereo not given),69
Cc1cc(Cl)cc2sc(NC(=O)C3CCN(S(C)(=O)=O)CC3)nc12,63
O=c1oc2c(Cl)cc(Cl)cc2cc1-c1nc2ccccc2[nH]1,40*
Nc1ccccc1C(=O)NNC(=O)c1ccccc1N,52
O=C(Nc1ccc2oc(=O)ccc2c1)c1ccc(F)cc1,63
CCC(=O)O[C@H]1[C@H](O[C@@H]2[C@@H](C)[C@H](O[C@H]3C[C@@](C)(OC)[C@@H](O)[C@H](C)O3)[C@@H](C)C(=O)O[C@H](CC)[C@@](C)(O)[C@H](O)[C@@H](C)C(=O)[C@H](C)C[C@@]2(C)O)O[C@H](C)C[C@@H]1N(C)C,62
O=c1ccc2cc(N=Cc3cc(Cl)cc(Cl)c3O)ccc2o1,30*
COc1ccc(S(=O)(=O)NCC(c2ccsc2)N2CCN(C)CC2)cc1Cl (stereo not given),101
O=[N+]([O-])c1cccc(S(=O)(=O)Nc2cc(-c3c(O)ccc4ccccc34)c(O)c3ccccc23)c1,54
N#Cc1c(=O)[nH]c(O)c2c(=N)oc3ccc(Cl)cc3c12,10*
CN=c1scc(C)n1/N=C\c1c(Cl)cccc1Cl,47
O=C(Cc1cccs1)Nc1ccc2c(c1)CN(C(=O)c1ccco1)CC2,70
O=C(c1ccc(F)cc1F)N1CCCC(c2nnc(-c3cccs3)o2)C1 (stereo not given),62
Cc1ccc(S(=O)(=O)CC(=O)Nc2sc3c(c2C(N)=O)CCN(C(C)C)C3)cc1,57
O=C(CNS(=O)(=O)c1cccc2nsnc12)NNC(=O)c1cccc(C(F)(F)F)c1,50
C#CCn1c(=NC(=O)c2cc(C)nn2CC)sc2cc(C(=O)OC)ccc21,64
Cc1ccc2oc(=O)cc(CN3CCOCC3)c2c1,63
SMILES,RMI FANCM FP
COc1ccc(CNC(=O)NCC(c2ccc3c(c2)CCN3C)N2CCCC2)cc1OC (stereo not given),64
CCOC(=O)c1cnc2cc(C(F)(F)F)ccc2c1Nc1ccc(S(=O)(=O)N(C)C)cc1,65
O=C(Nc1nnc(Cc2cccs2)o1)c1ccc(F)cc1,69
Cc1ncc(CO)c(/C=C2\Oc3cc(O)ccc3C2=O)c1O,85
Cn1c(=O)cc2c3c(c(NS(=O)(=O)c4ccccc4)ccc31)C(=O)c1ccccc1-2,9*
O=[N+]([O-])c1cccnc1Sc1nccc(-c2ccco2)n1,54
COc1cc(NS(=O)(=O)c2ccc3ccccc3c2)ccc1N1CCCCC1=O,52
CCOc1cccc2cc(-c3csc(NC(=O)c4ccc(S(=O)(=O)N5CCCc6ccccc65)cc4)n3)oc12,54
Cc1ccc2nc(N(CCN(C)C)C(=O)c3ccn(C)n3)sc2c1,73
CCOC(=O)N1CCN(C(=O)CSc2nc3c(c(=O)n2-c2ccc(OCC)cc2)SCC3)CC1,81
COc1cc(OC)cc(C(=O)NCC(c2cccc3ccccc23)N(C)C)c1 (stereo not given),54*
COc1ccc(CC(=O)Nc2cc(-c3ccco3)nn2-c2nc(C)c(C)c(=O)[nH]2)cc1OC,33*
CCOC(=O)/C(C)=N\Nc1cc(C(F)(F)F)ccc1N1CCOCC1,53
CCCc1noc(C)c1C(=O)O,-5*
O=C1c2cccc3c(Cl)ccc(c23)C(=O)N1c1ccc(N=Nc2ccccc2)cc1,58
Cc1ncc(C(=O)O)c(C)c1Br,57
N#Cc1ccc(Cl)cc1NC(=O)C(=O)NCCc1ccc(N2CCCC2)cc1,88
COC(=O)c1ccc2nc(NC(=O)c3cc(-c4cccs4)nc4ccccc34)sc2c1,85
COc1cc(/C=C\C(=O)NCc2ccc3[nH]c4c(c3c2)CCCC4)cc(OC)c1OC,54
Cc1ccc(Cl)c2sc(=NC(=O)CN3C(=O)CCC3=O)n(C)c12,61
Cc1ccc(C)c2sc(N(Cc3ccccn3)C(=O)c3ccc4c(c3)OCCO4)nc12,58
CCC(=O)Oc1cccc(N2C(=O)C3CCCCC3C2=O)c1 (stereo not given),53
CCOC(=O)c1cc(-c2ccc(N)cc2)oc1C,56
CC(C)N1CCc2c(sc(NC(=O)c3ccn(C)n3)c2C(N)=O)C1,74
COc1ccc(-c2cc(-c3ccccc3)nc3sc(C(=O)Nc4nsc(-c5ccccc5)n4)c(N)c23)cc1OC,128
SMILES,RMI FANCM FP
COc1ccc(-c2cc(-c3ccccc3)nc3sc(C(=O)NCC4CCCO4)c(N)c23)cc1 (stereo not given),9*
O=C(NCC(c1cccs1)N1CCc2ccccc2C1)c1ccc(Br)o1 (stereo not given),55
Cc1ccc(/C=N\NC(=O)c2cc([N+](=O)[O-])cc([N+](=O)[O-])c2)cc1,61
Cc1cc(SCC(N)=O)nc2ccccc12,71
O=S(=O)(N=Cc1c(O)ccc2ccccc12)c1ccc(Cl)cc1,60
Cn1ccc(C(=O)Nc2nc(-c3ccc4c(c3)OCCO4)cs2)n1,73
CCOC(=O)/C(C#N)=C/c1ccc(-c2cccs2)s1,82
Cc1ccc(NC(=O)Cn2cnc3c(sc4cccc(F)c43)c2=O)cc1Cl,159
O=C(Cc1csc(Nc2cccc(C(F)(F)F)c2)n1)NCc1ccccn1,44
CN(NC(=O)c1ccccc1Cl)c1ncccc1[N+](=O)[O-],57
O=C(Nc1cccs1)N1CCC(c2nnc(C3CC3)o2)CC1,48
Nc1c(-c2ccccc2)sc2nc(-c3ccccc3)cc[n+]12,11*
CCCS(=O)(=O)N1CCCc2ccc(NS(=O)(=O)c3ccc(OC)cc3C)cc21,70
CC(C)Oc1ccccc1Oc1ccc(N)cn1,50
O=S(=O)(NCc1ccc2[nH]c3c(c2c1)CCCC3)c1ccc2ccccc2c1,59
N#CCCSc1ccccc1N=Cc1cc(Cl)cc(Cl)c1O,33*
CCOc1ccc(-c2csc(N/N=C\c3ccc(OC)c(OC)c3)n2)cc1,16*
CCN1CCc2c(sc(NC(=O)CCS(=O)(=O)c3ccc(C)cc3)c2C(N)=O)C1,34*
Cc1nc(Cl)c2c3c(sc2n1)CCCC3,57
N#Cc1c(N)sc(=S)c2c1CCCC2,7*
CCn1nc(C(=O)Nc2ccc3nc(N4CCN(C)CC4)sc3c2)cc1C,63
CNS(=O)(=O)c1ccc2nc(NC(=O)c3cccc([N+](=O)[O-])c3)sc2c1,56
O=C(O)C1CCCN1C(=O)c1cccs1 (stereo not given),62
O=C(Cc1csc(SCc2ccc(Cl)cc2)n1)NCc1ccccn1,54
